# Hit rate of the full screen: of about 69,000 compounds, about 1,000 (1.4%) showed an effect of 50% or more. What follows is part of a selection rich in strong results, with near analogues and random picks from the rest.
# System: Leishmania donovani
# Test: Leishmania intramacrophage assay
# Assay type: functional, organism-based
# Design: scale not given: in the data most compounds retested in dose-response had high values
smiles,measurement,setting,value
CC(C)(O)c1cc(CC2(NCc3ccccc3Cl)COC2)no1,Percent Effect,"30.3 µM, […]",25.25%
CC(C)n1cnnc1CCNCc1cn(CCC(N)=O)c2ccccc12,Percent Effect,"30.3 µM, […]",32.43%
CC(NCc1cn(CCC(N)=O)c2ccccc12)c1nncn1C (stereo unspecified),Percent Effect,"30.3 µM, […]",-7.777%
Cc1ccc(C(C)NCc2cn(CCC(N)=O)c3ccccc23)cc1C (stereo unspecified),Percent Effect,"30.3 µM, […]",88.97%
O=C(Cn1c(=O)nc2n1C(=O)N(c1ccccc1)C2)NC1CCCCC1,Percent Effect,"30.3 µM, […]",-29.26%
COc1ccccc1CN1C(=O)O[C@@H]2CN(Cc3cccc(C)n3)C[C@@H]21,Percent Effect,"30.3 µM, […]",-18.87%
CC(C)c1nnc2n1CC(CNCc1nc3ccccc3s1)CC2 (stereo unspecified),Percent Effect,"30.3 µM, […]",-6.919%
O=C(Nc1c(N2CCCC2)cccc1N1CCCC1)c1cnsn1,Percent Effect,"30.3 µM, […]",-91.54%
O=C(Nc1c(N2CCCC2)cccc1N1CCCC1)c1ccccn1,Percent Effect,"30.3 µM, […]",56.83%
O=C(Nc1c(N2CCCC2)cccc1N1CCCC1)c1cnccn1,Percent Effect,"30.3 µM, […]",2.563%
N#Cc1ccccc1CN1C[C@@H]2CC[C@H](C1)N(CC1CC1)C2=O,Percent Effect,"30 µM, 30.03 µM",6.562%
COc1ccc(CNC(=O)CCc2c(C)noc2C)cc1F,Percent Effect,"30.3 µM, […]",14.24%
c1ccc(Cc2nc(CNC3CCC4(CCNCC4)CC3)no2)cc1,Percent Effect,"30.3 µM, […]",-22.96%
CCOC(=O)N1CCN(C(=O)C2CC(=O)N(c3ccccc3Br)C2)CC1 (stereo unspecified),Percent Effect,"30.3 µM, […]",15.14%
Cc1c(Cl)cccc1NCc1nc2n(n1)CCCCC2,Percent Effect,"30.3 µM, […]",55.49%
Cc1ccc(Cl)cc1NCc1nc2n(n1)CCCCC2,Percent Effect,"30.3 µM, […]",5.268%
Cc1ccccc1NCc1nc2n(n1)CCCCC2,Percent Effect,"30.3 µM, […]",-2.813%
Cl.Cl.O=C(NCc1cncc2c1CCN(Cc1cccc(F)c1)C2)C1CC1,Percent Effect,"30 µM, 30.03 µM",-3.8%
CC(NC(=O)NCCn1ccnc1)c1nncn1C (stereo unspecified),Percent Effect,"30.3 µM, […]",-59.34%
CCc1nc(NC(=O)NCCc2scnc2C)nn1C,Percent Effect,"30.3 µM, […]",-19.54%
CC1CCCN(Cc2csc(-c3ncccn3)n2)CC1 (stereo unspecified),Percent Effect,"30 µM, 30.03 µM",43.73%
CCCC1CCCN(Cc2csc(-c3cnn(C)c3)n2)CC1 (stereo unspecified),Percent Effect,"30 µM, 30.03 µM",-20.44%
CCCC1CCCN(Cc2csc(-c3ncccn3)n2)CC1 (stereo unspecified),Percent Effect,30 µM,77.24%
O=C1NC(c2cccnc2)=NC12CCN(CCCc1ccccc1)CC2,Percent Effect,"30.3 µM, […]",-4.495%
CC(CN1CCC2(CC1)N=C(c1cccnc1)NC2=O)c1ccccc1 (stereo unspecified),Percent Effect,"30.3 µM, […]",100.2%
CC1=NC2(CCN(CC(C)c3ccccc3)CC2)C(=O)N1 (stereo unspecified),Percent Effect,"30.3 µM, […]",10.6%
Cc1nc(CN2CCCC(CCc3c(F)cccc3F)C2)c[nH]1 (stereo unspecified),Percent Effect,"30 µM, 30.03 µM",47.92%
Cc1nc(CN2CCCC(CCc3ccc(F)cc3F)C2)c[nH]1 (stereo unspecified),Percent Effect,"30 µM, 30.03 µM",30.76%
Cc1nc(CN2CCCC(CCc3ccc(F)c(F)c3)C2)c[nH]1 (stereo unspecified),Percent Effect,"30.3 µM, […]",65.39%
COCC1CN(C(=O)Nc2cc(-n3cccc3)ccc2F)CCO1 (stereo unspecified),Percent Effect,"30.3 µM, […]",7.734%
CNC(=O)CN1CCOC(c2cccc(N)n2)C1 (stereo unspecified),Percent Effect,"30.3 µM, […]",18.21%
CN(Cc1nnc(C2CC2)n1C)C1CCN(Cc2nccn2C)C1 (stereo unspecified),Percent Effect,30 µM,20.02%
O=C(NCCc1nncn1C1CC1)C1(Cc2ccccc2)CCC1,Percent Effect,"30.3 µM, […]",8.956%
CN(C)CCN(Cc1ccccn1)Cc1ccnn1C1CCCCO1.O=C(O)CC(O)(CC(=O)O)C(=O)O (stereo unspecified),Percent Effect,"30.3 µM, […]",29.57%
Cc1sc2nc(CCN)nc(N(C)CCCC3CCCO3)c2c1C (stereo unspecified),Percent Effect,"30.3 µM, […]",63.54%
CCCSc1nn(CCN(C)C)c2nc3sc(C)c(CC)c3c(=O)n12,Percent Effect,"30.3 µM, […]",45.45%
CCN(CCN(C)C)c1nc(CCN)nc2sc(C)c(C)c12,Percent Effect,"30.3 µM, […]",54.95%
COCCN(CC1CC1)c1nc(CCN)nc2sc(C)c(C)c12,Percent Effect,"30.3 µM, […]",77.93%
Cc1sc2nc(CCN)nc(N(CCN(C)C)CC3CCCO3)c2c1C (stereo unspecified),Percent Effect,"30.3 µM, […]",38.72%
CC(=O)N1CCc2c(nc(N(C)C)nc2N(C)CCCC2CCCO2)C1 (stereo unspecified),Percent Effect,"30.3 µM, […]",-1.539%
Cc1nn(C2CCS(=O)(=O)C2)c(O)c1Cc1ccccc1 (stereo unspecified),Percent Effect,"30.3 µM, […]",20.59%
Cc1csc(CN(CC2CCCO2)C(=O)c2ccc(C)nc2C)n1 (stereo unspecified),Percent Effect,"30.3 µM, […]",-39.1%
Cc1cc(=O)n(C)cc1NC(=O)Cc1cccc(Cl)c1,Percent Effect,"30.3 µM, […]",-5.155%
CCOCC1CN(CC2CC2)Cc2nn(CC3CC3)cc21.O=C(O)C(F)(F)F (stereo unspecified),Percent Effect,"30.3 µM, […]",-3.875%
CNC(=O)c1ccc(C2CN(C(=O)c3cnn(C)c3)CCO2)nc1 (stereo unspecified),Percent Effect,"30.3 µM, […]",4.595%
CN(C)CCO[C@@H]1CC[C@H]2[C@H]1OCCN2C(=O)COc1ccccc1.O=C(O)C(F)(F)F,Percent Effect,"30 µM, 30.03 µM",28.35%
NS(=O)(=O)c1ccc(N2CCN(CCCc3cn[nH]c3)CC2)cc1,Percent Effect,"30.3 µM, […]",-5.312%
COc1ccc(S(=O)(=O)N2CCC[C@@H]3CN(C(=O)C4CC4)C[C@@H]32)cc1F,Percent Effect,"30.3 µM, […]",-21.4%
COc1cc(CNCc2ccco2)ccc1OCCO.Cl,Percent Effect,"30.3 µM, […]",36%
COc1cc(C(C)=O)ccc1OCCNCc1ccco1.Cl,Percent Effect,"30.3 µM, […]",31.62%
CCCc1ccc(OCCNCc2ccco2)c(OC)c1.Cl,Percent Effect,"30.3 µM, […]",65.86%

# From ChEMBL document CHEMBL3988442, “University of Dundee, Small-Polar-MMV Screening Library” (2021)
